This note sets out measurements from PubChem BioAssay (NCI).

About 79,000 compounds went through this panel and 15% of them were active in at least one assay; those are over-represented in the sample as a whole. A number with no mark means an inactive call. Activity calls are given as the source filed them. Rule as the data show it: active = growth inhibition above about 70%; inactive = the rest.

Assay [1] is described as follows: NCI Yeast Anticancer Drug Screen. Data for the rad50 strain (AID 155).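 Also: 0% = growth of vehicle-only cultures of the same strain.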 Conditions: S. cerevisiae rad50 strain growth inhibition; at 50.0 µM; stronger effect = higher value. The method, boiled down:
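DNA repair mutant yeast, compound exposure, growth read-out; inhibition is taken relative to vehicle.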

The nature of assay [2]: NCI Yeast Anticancer Drug Screen. Data for the mec2-1 strain (AID 157). The conditions noted are these: S. cerevisiae mec2-1 strain, at 50.0 µM, stronger effect = higher value. The procedure, abridged: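 Each compound was tested on mec2-1 yeast, a strain altered in DNA damage repair or cell cycle control. Growth inhibition is reported relative to vehicle.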
Assay [3] can be described thus: NCI Yeast Anticancer Drug Screen. Data for the sgs1 mgt1 strain (AID 161).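 Also: 0% = growth of cultures given vehicle only.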 The conditions noted are these: S. cerevisiae sgs1 mgt1 strain, at 50.0 µM, stronger effect = higher value. The procedure, abridged:
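Read-out: growth inhibition vs vehicle controls. Cells: mutant yeast strain deficient in DNA damage repair.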

A short description of assay [4]: NCI Yeast Anticancer Drug Screen. Data for the cln2 rad14 strain (AID 165).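 Also: 0% = growth equal to vehicle treated cultures.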 Conditions: S. cerevisiae cln2 rad14 strain, at 50.0 µM, stronger effect = higher value. The method, boiled down:
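Test compounds were added to cln2 rad14 yeast cultures; inhibition of growth was then determined by comparison with vehicle treatment.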

Assay [5] can be described thus: NCI Yeast Anticancer Drug Screen. Data for the bub3 strain (AID 167). Conditions: S. cerevisiae bub3 mutant strain, at 50.0 µM, stronger effect = higher value. The method, boiled down: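 In this screen, a yeast mutant lacking normal mitotic checkpoint function is challenged with compound. Relative growth versus vehicle gives the inhibition value.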
The nature of assay [6]: NCI Yeast Anticancer Drug Screen. Data for the mlh1 rad18 strain (AID 175). The conditions noted are these: S. cerevisiae mlh1 rad18 strain growth inhibition; at 50.0 µM; stronger effect = higher value. The method, boiled down: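 Inhibition values reflect reduced growth of mutant yeast versus vehicle-treated controls following compound exposure; the mutations affect DNA damage repair.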

Consider `O=C(O)CCCC1=C2CCC(=O)C=C2CCC1`, for which the growth inhibition in assay [1] was -15.8%; in assay [2], -24.6%; in assay [3] it was -10.3%; in assay [4] it was 0.2%; in assay [5], -20.6%; in assay [6] it was -10.1%.
On to `N#Cc1c2ccccc2c(C#N)c2ccccc12`, for which the growth inhibition in assay [1] was -4.5%; in assay [2] it was -8.15%; in assay [3], 1.9%; in assay [4], -25.7%; in assay [5], 1.3%; in assay [6], -12.3%.
For the compound `C1CC[N+]2(CC1)CCCCC2`, the growth inhibition in assay [1] was 0.1%; in assay [2], 9.4%; in assay [3], -0.55%; in assay [4] it was 14.2%; in assay [5] it was 23.1%; in assay [6], -0.45%.
As to `CC(C)COC1=CC(=O)c2ccccc2C1=O`, the growth inhibition in assay [1] was 16.4%; in assay [2] it was 17.4%; in assay [3], 18.6%; in assay [4], -1.05%; in assay [5], 35%; in assay [6] it was -7%.
For `O=C1c2cccnc2C(=O)C2CC3=C(CCCC3)CC12` (centres undefined), the growth inhibition in assay [1] was 97.9% (active); in assay [2], 97.4% (active); in assay [3] it was 96.9% (active); in assay [4], 88.2% (active); in assay [5] it was 97.4% (active); in assay [6], 98.5% (active).
Turning to `Cc1ccc(C(=O)Oc2ccccc2)cc1`, the growth inhibition in assay [1] was -3.35%; in assay [2], -5.1%; in assay [3] it was -11.7%; in assay [4] it was -34.2%; in assay [5] it was -7.2%; in assay [6] it was -20%.
`COC(=O)C(=O)C(C#N)c1c(Cl)cccc1Cl` (centres undefined): the growth inhibition in assay [1] was -5.6%; in assay [2], 39.1%; in assay [3] it was 0.05%; in assay [4], 8.9%; in assay [5], 1.65%; in assay [6] it was 34.1%.
With `CC(=O)OCC1OC(N=[N+]=[N-])C(OC(C)=O)C(OC(C)=O)C1OC1OC(COC(C)=O)C(OC(C)=O)C(OC(C)=O)C1OC(C)=O` (centres undefined), the growth inhibition was -19.1% in assay [1]; -29.9% in assay [2]; -16.2% in assay [3]; -0.35% in assay [4]; 5.55% in assay [5]; -17.1% in assay [6].
For `CCCCC(C)NC(=O)c1ccccc1` (centres undefined), the growth inhibition is 4.3% in assay [1]; 11.3% in assay [2]; -23.8% in assay [3]; -52.5% in assay [4]; -3.8% in assay [5]; 2% in assay [6].
Regarding `CCOC(=O)C(C(=O)OCC)n1c(=O)c2c(ncn2C)n(C)c1=O`, the growth inhibition is 13.2% in assay [1]; -0.55% in assay [2]; -16.8% in assay [3]; 16.1% in assay [4]; 13% in assay [5]; 10.3% in assay [6].
`CNC(=O)NCCCC(NC(C)=O)C(=O)NCc1ccccc1` (centres undefined): the growth inhibition is -19% in assay [1]; -16.7% in assay [2]; -16.2% in assay [3]; 6.4% in assay [4]; -12.5% in assay [5]; 4.7% in assay [6].
Turning to `NC(N)=NC(N)=Nc1ccccc1`, the growth inhibition in assay [1] was -15.9%; in assay [2], 14.8%; in assay [3] it was -1.8%; in assay [4] it was -5.9%; in assay [5], 1.15%; in assay [6], 11.6%.
In the case of `O=C(O)C1CCCC2C(O)CCC(O)C12` (centres undefined), the growth inhibition in assay [1] was -10.4%; in assay [2], -15.4%; in assay [3], -1.85%; in assay [4], -12.9%; in assay [5] it was -7.2%; in assay [6] it was -34.1%.
With `CCOC(=O)NC(Nc1ccc(OC(F)(F)F)cc1)(C(F)(F)F)C(F)(F)F`, the growth inhibition is -8.7% in assay [1]; -8.2% in assay [2]; -39.1% in assay [3]; -1.25% in assay [4]; -19.9% in assay [5]; -0.3% in assay [6].
Consider `CCOC(=O)C(NC(=O)CC(C)C)(NC(C)C)C(F)(F)F` (centres undefined), for which the growth inhibition was -8.45% in assay [1]; -2.25% in assay [2]; -9.4% in assay [3]; -8.1% in assay [4]; -3.45% in assay [5]; -12.9% in assay [6].
Consider `O=C(OCCCCO)c1cc([N+](=O)[O-])cc([N+](=O)[O-])c1`, for which the growth inhibition in assay [1] was -12.8%; in assay [2] it was 13.9%; in assay [3], 0.1%; in assay [4], 0.7%; in assay [5], 12.1%; in assay [6], -27.9%.
Regarding `COc1cccc(C(=O)NNC(=O)c2ccc3ccccc3c2)c1`, the growth inhibition in assay [1] was 13.2%; in assay [2] it was 4.55%; in assay [3] it was -2.45%; in assay [4], 6.55%; in assay [5], 3.9%; in assay [6] it was 7.95%.
For `O=C(O)CCC(=O)c1ccc2c3c(cccc13)CC2`, the growth inhibition was 22.6% in assay [1]; 0.9% in assay [2]; 15.2% in assay [3]; 46% in assay [4]; 21.5% in assay [5]; 36% in assay [6].
In the case of `CC(=O)Oc1c(C(OC(C)=O)OC(C)=O)ccc([N+](=O)[O-])c1OC(C)=O`, the growth inhibition in assay [1] is 34.1%; in assay [2] it was 28.9%; in assay [3] it was 36.5%; in assay [4] it was 5.5%; in assay [5], 9.3%; in assay [6] it was 18.9%.
